The target of this experiment is Ubiquitin carboxyl-terminal hydrolase 9X (Homo sapiens) (UniProt Q93008). Put plainly: binders of human deubiquitinase USP9X – biophysical, surface plasmon resonance, orthogonal assay, late-stage follow-up (AID 652234). The settings on record: Recombinant USP9X, SPR Biacore T200, RU; at 100 µM (top of the series). On the technique in general: In SPR one partner is held on a chip, and binding of the other changes the refractive index at the surface.

Each structure is given as a SMILES string. The source made the active and inactive calls. The rule behind the calls is not given here.

Chain of Ubiquitin carboxyl-terminal hydrolase 9X (Homo sapiens) (Q93008 whole entry, looked up): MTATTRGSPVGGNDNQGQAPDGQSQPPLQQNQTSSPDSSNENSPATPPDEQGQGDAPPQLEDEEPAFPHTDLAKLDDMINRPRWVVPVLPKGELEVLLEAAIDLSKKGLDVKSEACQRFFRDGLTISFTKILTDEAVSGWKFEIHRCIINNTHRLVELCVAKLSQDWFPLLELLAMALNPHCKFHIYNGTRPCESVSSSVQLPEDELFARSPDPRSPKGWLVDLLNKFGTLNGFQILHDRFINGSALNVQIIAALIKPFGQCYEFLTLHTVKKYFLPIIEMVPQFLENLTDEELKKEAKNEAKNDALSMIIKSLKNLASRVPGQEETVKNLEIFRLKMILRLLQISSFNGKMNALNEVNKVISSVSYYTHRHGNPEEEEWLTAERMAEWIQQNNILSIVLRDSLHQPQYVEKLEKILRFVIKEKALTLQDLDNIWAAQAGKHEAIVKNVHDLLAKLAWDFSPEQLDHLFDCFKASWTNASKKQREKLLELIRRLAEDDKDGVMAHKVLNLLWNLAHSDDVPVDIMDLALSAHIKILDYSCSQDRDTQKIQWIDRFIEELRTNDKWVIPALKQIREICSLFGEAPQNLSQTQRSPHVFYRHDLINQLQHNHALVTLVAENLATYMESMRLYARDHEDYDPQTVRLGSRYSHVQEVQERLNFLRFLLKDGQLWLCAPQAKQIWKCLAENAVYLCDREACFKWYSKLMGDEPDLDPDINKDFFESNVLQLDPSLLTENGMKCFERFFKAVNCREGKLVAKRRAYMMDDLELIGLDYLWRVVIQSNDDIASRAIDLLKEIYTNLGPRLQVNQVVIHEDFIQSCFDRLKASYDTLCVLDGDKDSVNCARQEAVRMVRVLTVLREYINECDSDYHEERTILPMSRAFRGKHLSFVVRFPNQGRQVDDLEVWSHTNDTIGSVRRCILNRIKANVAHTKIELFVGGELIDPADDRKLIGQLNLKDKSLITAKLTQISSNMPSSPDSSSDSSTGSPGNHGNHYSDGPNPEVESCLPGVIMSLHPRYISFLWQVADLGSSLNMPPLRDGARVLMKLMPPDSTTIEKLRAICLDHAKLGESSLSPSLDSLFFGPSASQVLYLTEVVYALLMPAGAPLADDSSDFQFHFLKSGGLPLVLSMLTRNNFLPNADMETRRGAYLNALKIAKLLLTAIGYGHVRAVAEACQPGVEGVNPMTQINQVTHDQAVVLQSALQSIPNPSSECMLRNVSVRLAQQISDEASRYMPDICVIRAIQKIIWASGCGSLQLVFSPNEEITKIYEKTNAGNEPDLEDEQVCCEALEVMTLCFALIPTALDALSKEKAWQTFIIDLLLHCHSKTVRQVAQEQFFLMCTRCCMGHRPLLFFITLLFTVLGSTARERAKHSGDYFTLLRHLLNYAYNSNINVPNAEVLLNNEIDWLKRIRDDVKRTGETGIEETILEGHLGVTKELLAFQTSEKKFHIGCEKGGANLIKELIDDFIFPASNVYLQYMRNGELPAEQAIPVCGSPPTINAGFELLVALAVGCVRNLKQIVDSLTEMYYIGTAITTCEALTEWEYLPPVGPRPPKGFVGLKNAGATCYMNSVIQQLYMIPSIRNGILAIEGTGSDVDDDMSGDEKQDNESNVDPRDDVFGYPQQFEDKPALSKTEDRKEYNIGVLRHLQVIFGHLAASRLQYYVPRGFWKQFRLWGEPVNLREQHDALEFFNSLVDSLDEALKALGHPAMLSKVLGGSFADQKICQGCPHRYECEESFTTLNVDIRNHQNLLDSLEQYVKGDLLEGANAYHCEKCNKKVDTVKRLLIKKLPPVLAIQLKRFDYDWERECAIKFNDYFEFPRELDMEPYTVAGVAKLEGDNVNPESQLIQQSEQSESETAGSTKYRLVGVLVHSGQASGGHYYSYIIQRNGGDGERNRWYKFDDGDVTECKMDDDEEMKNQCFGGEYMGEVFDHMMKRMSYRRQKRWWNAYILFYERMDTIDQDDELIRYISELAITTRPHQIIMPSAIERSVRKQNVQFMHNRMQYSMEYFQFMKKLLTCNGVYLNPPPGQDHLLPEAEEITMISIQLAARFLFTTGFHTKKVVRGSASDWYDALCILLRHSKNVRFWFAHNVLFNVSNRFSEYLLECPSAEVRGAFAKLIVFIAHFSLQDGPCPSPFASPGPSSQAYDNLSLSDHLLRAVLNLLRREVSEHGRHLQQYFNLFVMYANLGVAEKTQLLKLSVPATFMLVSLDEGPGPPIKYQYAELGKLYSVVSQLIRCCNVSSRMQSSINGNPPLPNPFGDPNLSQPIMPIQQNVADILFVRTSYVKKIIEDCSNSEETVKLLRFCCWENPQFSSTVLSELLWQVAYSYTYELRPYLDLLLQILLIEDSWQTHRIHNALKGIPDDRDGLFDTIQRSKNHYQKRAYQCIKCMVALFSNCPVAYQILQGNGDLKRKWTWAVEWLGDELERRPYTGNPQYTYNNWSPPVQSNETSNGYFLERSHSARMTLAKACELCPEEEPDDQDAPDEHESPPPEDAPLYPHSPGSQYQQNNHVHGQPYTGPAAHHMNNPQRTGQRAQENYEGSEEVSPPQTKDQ

For the compound `C[C@@H]1CN([C@@H](C)CO)C(=O)c2cccc(NC(=O)Nc3cccc4ccccc34)c2O[C@H]1CN(C)S(=O)(=O)c1ccc2c(c1)OCCO2`, the binding signal (RU), higher = more binding was 11.2 (active).

(Values after PubChem BioAssay AID652234 (Broad Institute, 2013).)
